Screening results as filed in PubChem BioAssay.
PKM2 activator: qHTS Assay for Activators of Human Muscle isoform 2 Pyruvate Kinase. Pyruvate kinase PKM (Homo sapiens), P14618. purified PKM2, Kinase-Glo ATP luminescence, activation; response scale: 0% is enzyme alone, no compound. Potency, µM (highest dose often 57.5 µM), for the others: at the top dose activation, usual class: activators. 260,000 tested, 0.34% active. AID 1631, 2009; further: potency means the concentration at half of the fitted maximal effect; nearly all actives have a fitted effect of over 55% in size
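hPK-M2, >95% pure; 0.1 mM ADP / 0.5 mM PEP final; imidazole pH7.2 buffer w/ 7 mM MgCl2, 50 mM KCl; 1 h RT; Kinase-Glo lum. Intermediate enzyme activity for dual inhibitor/activator qHTS.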
Six1-Eya2 inh: qHTS Assay for Inhibitors of the Six1/Eya2 Interaction; Homeobox protein SIX1 (Homo sapiens) + Protein phosphatase EYA2 (Homo sapiens), …; AlphaScreen GST-Six1/His-Eya2 binding, biochemical; hits give low values; activity change, % (concentration not given with the values); 360,000 tested, 0.56% active; AID 651725, 2012; in the data active means activity change below about -65%; inconclusive means mostly about -30% to -63%
Target sequence (O00167 whole entry, looked up): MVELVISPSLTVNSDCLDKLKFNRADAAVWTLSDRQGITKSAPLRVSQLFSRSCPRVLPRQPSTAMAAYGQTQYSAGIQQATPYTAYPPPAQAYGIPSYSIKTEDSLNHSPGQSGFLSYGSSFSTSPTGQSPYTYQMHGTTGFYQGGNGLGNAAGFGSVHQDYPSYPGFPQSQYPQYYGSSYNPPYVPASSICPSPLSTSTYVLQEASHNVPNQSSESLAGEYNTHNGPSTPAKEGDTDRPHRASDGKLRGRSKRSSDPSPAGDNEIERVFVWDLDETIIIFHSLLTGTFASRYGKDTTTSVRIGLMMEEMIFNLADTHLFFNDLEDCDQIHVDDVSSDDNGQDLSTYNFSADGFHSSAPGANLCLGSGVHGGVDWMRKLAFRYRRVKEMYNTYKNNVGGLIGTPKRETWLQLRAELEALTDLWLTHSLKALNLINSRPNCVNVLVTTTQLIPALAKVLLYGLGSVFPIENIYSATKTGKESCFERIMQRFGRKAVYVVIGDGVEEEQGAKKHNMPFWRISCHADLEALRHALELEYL
Target sequence (Q15475 whole entry, looked up): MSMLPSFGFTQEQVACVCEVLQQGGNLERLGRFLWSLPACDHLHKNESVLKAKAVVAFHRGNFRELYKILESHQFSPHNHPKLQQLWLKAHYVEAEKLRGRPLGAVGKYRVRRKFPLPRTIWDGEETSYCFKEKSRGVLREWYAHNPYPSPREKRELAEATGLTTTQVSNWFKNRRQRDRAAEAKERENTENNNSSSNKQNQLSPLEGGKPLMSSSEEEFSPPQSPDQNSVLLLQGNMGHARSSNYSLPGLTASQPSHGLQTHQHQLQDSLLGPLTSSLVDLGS
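AlphaScreen with GST-Six1 and His-Eya2 (5X mix: 250 nM and 500 nM), glutathione donor and nickel acceptor beads; buffer 50 mM Tris pH 8.0, 300 mM NaCl, 1 mM TCEP; 1 h at 37 C in the dark.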
CtBP-E1A blk: qHTS Assay for Inhibitors of the CtBP/E1A Interaction | 340,000 tested, 0.49% active | AlphaScreen GST-E1A/His-CtBP binding, 1536-well; hits give low values | AID 651724, 2012 | CtBP / adenovirus E1A interaction (AlphaScreen) | activity change, % (test concentration not listed); in the data active means activity change below about -65%; inconclusive means mostly about -30% to -63%
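AlphaScreen with 125 nM GST-E1A and 125 nM His-CtBP (5X stocks) in Tris pH 8.0, 300 mM NaCl, BSA, Tween 20, TCEP. Compounds preincubated 2 h at 37 deg C, then glutathione donor/nickel acceptor beads added for 1 h at 37 deg C in dark.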
VP16 counter: VP16 counterscreen qHTS for inhibitors of ROR gamma transcriptional activity; Drosophila S2 Gal4-VP16 UAS-luciferase, luminescence, 20 h; Potency, µM (doses to about 53.6 µM), inactives show top-dose activity, negative = inhibition, actives largely listed as inhibitors; 310,000 tested, 3.5% active;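 further: Gal4-VP16 expression switched on by copper sulfate through the metallothionein promoter; potency means the concentration at half of the fitted maximal effect; nearly all actives have a fitted effect of over 50% in size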
RORg inh: qHTS for inhibitors of ROR gamma transcriptional activity | Potency, µM (top dose mostly 53.6 µM), inactives show at the highest dose activity change, negative = inhibition, most hits filed as inhibitors | 310,000 tested, 5.4% active | Drosophila S2 Gal4-RORgamma UAS-luciferase reporter, 20 h; further: potency means the concentration at half of the fitted maximal effect; nearly all actives have a fitted effect of over 60% in size
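Compounds are pin-transferred onto Drosophila Schneider cells expressing a copper-inducible Gal4–ROR gamma transactivation domain fusion. After 1 hr, copper sulfate is added to 700 uM final; luciferase is read 20 hr later.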
* hit, by the source's call; u = inconclusive; x = no result given; [ ] = dose if it differs, or a comment. A selection: hits, their analogues and other compounds. The true share with any hit is near 5.6%. Unless noted, the call rests on the fitted dose curve; in most records, active means well fitted curve in the direction sought with a large enough effect; inconclusive means small, poorly fitted or top-dose-only effect, or another doubt; inactive means no such curve, though single readings can be large; an effect the other way counts as inactive or inconclusive. On the % scale 0 is the no-effect control and ±100 the full control effect.

SMILES	PKM2 activator	Six1-Eya2 inh	CtBP-E1A blk	VP16 counter	RORg inh
Cc1ccsc1/C=C/c1ccc2cccc(O)c2n1	-12.8%	8.8	11.7	u	4.47µM*
COc1ccc2c(c1)Sc1ccccc1N2	-4.3%	u	u	6.31µM*	6.31µM*
CCOC(=O)c1c[nH]c(=S)n1C	8.7%	3.1	2.3	-1.5%	11.2µM*
C/C(=N\NC(=O)c1cccc(Br)c1)c1ccccn1	1.3%	-90.0*	-2.7	0.0282µM*	0.1µM*
CC[C@@]1(O)C(=O)OCc2c1cc1n(c2=O)Cc2cc3c(CN(C)C)c(O)ccc3nc2-1	x	0.9	1.8	u	u
CCOc1cc(C(=O)OCC(=O)N(C)c2ccccc2)cc(OCC)c1OCC	-7.8%	9.0	4.4	7.3%	15.6%
CC1CCN(C(=O)COC(=O)c2cc3ccccc3oc2=O)CC1	x	-2.9	-1.6	x	x
CN(CC(=O)Nc1ccccc1Cl)C(=O)COC(=O)c1ccccc1[N+](=O)[O-]	x	-1.3	5.7	x	x
CCc1ccc(NC(=S)N2CCN(c3cccc(C(F)(F)F)c3)CC2)cc1	-1.1%	6.3	8.5	35.5µM*	12.6µM*
O=C(/C=C/c1cccnc1)c1cccc(O)c1	x	9.5	-9.3	u	u
CN[C@@H](CCCN=C(N)N)C(=O)N[C@@H](CCCCN)C(=O)N1CCC[C@H]1C(=O)N[C@@H](Cc1c[nH]c2ccccc12)C(=O)N[C@H](C(=O)N[C@H](CC(C)C)C(=O)O)C(C)(C)C	x	x	x	19.5%	-3.1%
COc1cc(C(=O)NC(=S)N2CCCCCC2)cc(OC)c1OC	2.4%	-1.4	5.9	2.82µM*	0.891µM*
O=C(O)c1cc2nccc(-c3ccc(F)cc3)n2n1	1.0%	1.1	5.9	-11.5%	7.5%
Cc1ccc(C)c(NC(=S)NC(C)C(c2cccs2)N2CCOCC2)c1 (stereo not drawn)	-4.2%	1.2	0.6	11.2µM*	5.01µM*
O=C(C1=C[C@H](C2CCCCC2)C[C@H](OCc2ccc(CO)cc2)O1)N1CCN(Cc2ccccc2)CC1	1.2%	-9.1	-14.3	-17.8%	34.6%
CC1CC1C(=O)OCC(=O)N(C)c1c(N)n(Cc2ccccc2)c(=O)[nH]c1=O (stereo not drawn)	x	3.6	-1.4	x	x
COc1ccccc1-c1cc(C(F)(F)F)nc(N2CCCC2)n1	-5.1%	70.5	30.4	-8.2%	13.5%
CC(C)C1COC(c2cccc3ccccc23)=N1 (stereo not drawn)	-24.9%	13.8	12.0	u	20µM*
COc1ccc(OC)c(C2CC(=O)N3CN(c4ccccc4)CSC3=C2C#N)c1 (stereo not drawn)	-28.5%	-5.5	-1.5	12.6%	11.2µM*
COc1ccccc1/C=C/C(=O)Nc1ccc2c(c1)OCCO2	-8.4%	-12.8	-9.3	-24.0%	1.58µM*
Cc1ccsc1/C=N/NC(=O)c1ccc(Cn2cc(Br)cn2)o1	1.4%	2.3	-3.3	u	12.6µM*
CCOC(=O)C1=C(C)NC(=S)NC1/C=C/c1ccccc1 (stereo not drawn)	-0.6%	13.4	12.3	2µM*	1.78µM*
COc1ccc([C@]23Cc4cc(OC)c(OC)cc4C(O2)C2=C(CC(C)(C)CC2=O)O3)cc1	-0.8%[11.5 µM]	x	x	-3.0%[10 µM]	1.2%[10 µM]
CC(=O)OCC1OC(Sc2cccc3cccnc23)C(OC(C)=O)C(OC(C)=O)C1OC(C)=O (stereo not drawn)	-1.3%	-85.2*	-85.3*	-0.4%	u
O=C(Nc1ccc2c(c1)nc1n2CCOC1)c1ccco1	-3.1%	-1.3	2.1	-7.5%	-44.8%
SMILES	PKM2 activator	Six1-Eya2 inh	CtBP-E1A blk	VP16 counter	RORg inh
O=C(/C=C/c1cccnc1)c1ccc(O)cc1	-1.3%	42.6	3.5	-87.8%	12.6µM*
CN(C)c1ccc2c(c1)Sc1cc(N(C)C)ccc1N2C(=O)c1ccccc1	0.6%	u	-24.7	-14.8%	-3.0%
C/C(CC(=O)Nc1ccccn1)=N\NC(=O)c1ccncc1	0.2%	x	x	4.2%	-10.1%
CC(Oc1ccccc1Br)C(=O)N1CCc2ccccc21 (stereo not drawn)	1.4%	2.4	12.3	3.3%	14.1µM*
CCCN(CC(=O)Nc1ccccc1C)C(=O)c1ccc(N2CCCC(C)C2)c([N+](=O)[O-])c1 (stereo not drawn)	x	-19.6	-21.6	x	x
COc1ccc(C(=O)Nc2ccccn2)cc1S(=O)(=O)N1CCOCC1	x	-0.1	1.8	8.6%	10.0%
O=C(O)CN1CCc2ccccc2C1	-25.0%	16.5	-17.3	2.3%	-2.7%
CCN(CC(=O)NC(C)(C)C)C(=O)COc1c(Cl)cc(Cl)c2ccc(C)nc12	-1.0%	-1.5	x	3.16µM*	1.26µM*
O=C(CCl)N1c2ccccc2OCC1c1ccccc1 (stereo not drawn)	-0.7%	0.6	6.6	-12.1%	21.7%
C(=N\Nc1ccc2nncn2n1)/c1ccco1	-0.8%	-5.8	u	11.0%	-13.0%
Cn1c(/N=C/c2cccs2)nc2ccccc21	-16.5%	1.0	3.5	-6.5%	-5.9%
O=C(CCc1ccccc1)NCC(=O)N/N=C/c1ccc(O)cc1O	-1.0%	-65.6*	x	-12.6%	-10.2%
CCCOc1ccc(OCCn2nc(C(=O)O)c3ccccc3c2=O)cc1	31.6µM*	6.3	0.1	-2.4%	u
CC(=O)c1ccc(C(=O)Nc2nnc(-c3ccc(Cl)cc3)o2)cc1	-7.4%	-17.9	u	2.51µM*	-34.8%
CCN(Cc1nc2ccccc2c(=O)[nH]1)Cc1cc(=O)oc2cc(OC)ccc12	0.6%	5.8	-0.1	15.8µM*	14.1µM*
CN=c1scc(-c2ccc([N+](=O)[O-])cc2)n1/N=C/c1ccco1	-6.5%	-9.6	-9.6	2.8%	-21.0%
COc1cccc(/C=N/NC(=O)CSCC(=O)Nc2ccccc2)c1O	0.4%	-69.8*	-85.2*	1.58µM*	0.501µM*
COc1cccc(C2CCCN2Cc2nc(-c3sccc3C)oc2C)c1 (stereo not drawn)	3.3%	-7.3	4.1	4.3%	28.2µM*
COc1cc(C(=O)NCC(=O)NCC2COc3ccccc3O2)cc(OC)c1OC (stereo not drawn)	x	5.3	-3.3	x	x
COc1cc(C(=O)NC(=S)Nc2ccc(N3CCCC3)cc2)cc(OC)c1OC	-2.5%	-11.5	-11.6	4.47µM*	7.94µM*
Cc1onc(-c2ccccc2Cl)c1C(=O)Nc1nnc(Cc2ccc(Cl)cc2)s1	-0.2%	-7.4	-3.8	u	11.2µM*
COc1ccc(NC(=O)/C(C#N)=C\c2ccc(-c3cccc(C(=O)O)c3C)o2)cc1	-7.0%	-22.0	-17.0	u	3.98µM*
Cc1c(CN2CCC(CO)(Cc3cccc(C(F)(F)F)c3)CC2)c2ccccc2n1C	-7.8%	-18.6	-2.2	8.91µM*	7.08µM*
Cc1ccc(C(=O)CSc2nnc3ccccn23)c(C)c1	-1.7%	0.4	11.7	-7.8%[10 µM]	u
COc1ccccc1-c1cc(C(=O)N/N=C/c2sccc2C)c2ccccc2n1	19.1%	-11.0	-6.6	8.91µM*	7.08µM*
Cc1ccc(/C=N/NC(=S)NC(C)C)o1	1.5%	-4.0	-2.8	2.82µM*	1.41µM*
